KB-3-1 cytotox: kills parental KB-3-1 adenocarcinoma cells. KB-3-1 viability, CellTiter-Glo ATP luminescence, 72 h. Potency, µM (doses to about 46.1 µM), actives largely listed as cytotoxic. actives 1.4% (n = 400,000). AID 1347075; note: nearly all actives have a fitted effect of over 60% in size
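Cells are dispensed, compounds pinned in, plates held at 37 °C for 72 h, then CellTiter-Glo is added and luminescence read after 10 minutes. Cell line: parental KB-3-1 in phenol-red-free DMEM, 10% FBS.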
KB-V1 cytotox: KB-V1 MDR subline cytotoxicity | KB-V1 MDR cells viability, CellTiter-Glo, 72 h | Potency, µM (doses to about 46.1 µM), usual class: cytotoxic | actives 3.4% (n = 400,000) | AID 1347076; note: nearly all actives have a fitted effect of over 60% in size
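KB-V1 cells (P-gp-expressing MDR subline of KB-3-1) in phenol-red-free DMEM with 10% FBS were exposed to library compounds over a concentration series for 72 h at 37 degrees C. Viability read by CellTiter-Glo luminescence; concentration-effect curves fitted after normalization.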
SW480 rerep: inducers of DNA re-replication in SW480 colon cancer cells | SW480 DNA re-replication, Hoechst DNA content imaging, 48 h | Potency, µM (top dose mostly 46.1 µM), usual class: activators | actives 1.8% (n = 340,000) | AID 624297; note: nearly all actives have a fitted effect of over 55% in size
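SW480 cells exposed to compounds for 48 hr at 37 C, 5% CO2, then Hoechst-stained 40 min. Nuclear DNA content imaged by fluorescence scanning (405 nm excitation, 500-530 nm emission); re-replication scored as increased high-intensity nuclei.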
MCF10A rereplic: induces DNA re-replication in MCF 10a normal breast cells | MCF 10A DNA re-replication, Hoechst nuclear intensity, 48 h | Potency, µM (titrated, usually from 46.1 µM), most hits filed as activators | actives 2.9% (n = 350,000) | AID 624296; note: nearly all actives have a fitted effect of over 50% in size
ELG1 DNA repair: inhibitors of ELG1-dependent DNA repair in HEK293T cells. HEK293T ELG1-luciferase reporter, luminescence, 16 h; DNA damage induced by 5-fluorouridine. Potency, µM (highest dose often 46.1 µM), most hits filed as inhibitors. actives 2.3% (n = 330,000); note: nearly all actives have a fitted effect of over 55% in size
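Reporter activity after DNA damage by 5-fluorouridine is monitored. Compound-treated cells incubate 16 hr at 37 °C, then ONE-Glo is added for 30 min before luminescence reading.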
Of the large screens only hits and unclear results are named; the others gave an inactive call; ! = not confirmed by another sample. Hits are enriched below; roughly 8.1% of the tested compounds scored in any of these assays. Calls come from the whole dose curve; as a rule, active = well fitted curve in the direction sought with a large enough effect; inconclusive = small, poorly fitted or top-dose-only effect, or another doubt; inactive = no such curve, though single readings can be large; an effect the other way counts as inactive or inconclusive.

CCOC(=O)c1cc2ccccc2n1C1CCN(Cc2ccccc2)CC1	none (no result: SW480 rerep, MCF10A rereplic, ELG1 DNA repair)
CC(=O)O[C@H]1C(=O)[C@@]2(C)C([C@H](OC(=O)c3ccccc3)[C@]3(O)C[C@H](OC(=O)[C@H](O)[C@@H](NC(=O)Cc4ccccc4)c4ccccc4)C(C)=C1C3(C)C)[C@]1(OC(C)=O)CO[C@@H]1C[C@@H]2O (stereo not given in full)	KB-3-1 cytotox 0.0073µM, KB-V1 cytotox inconclusive, SW480 rerep 4.61µM, MCF10A rereplic inconclusive, ELG1 DNA repair inconclusive
COc1cc(CCN)ccc1O	none
CC1CC2CC(=O)CCC2(C)C2CCC3(C)C(O)CCC3C12 (stereo not given)	KB-3-1 cytotox inconclusive, KB-V1 cytotox 5.8µM (no result: SW480 rerep, MCF10A rereplic, ELG1 DNA repair)
COC(=O)C1=C(c2ccc(-c3ccccc3)c(F)c2)C[C@@H]2CC[C@H]1N2C(=O)N1CCC(O)CC1	ELG1 DNA repair inconclusive
O=C(O)c1[nH]c(=O)[nH]c(=O)c1F	KB-3-1 cytotox 7.31µM
O=C1NC(=O)N(c2ccccc2)C(=O)/C1=C/C=C/c1ccco1	KB-3-1 cytotox inconclusive, KB-V1 cytotox inconclusive, SW480 rerep 14.6µM, MCF10A rereplic inconclusive
CC1CCC[C@H](O)CCCCCc2cc(O)cc(O)c2C(=O)O1 (stereo not given in full)	KB-V1 cytotox 21µM, ELG1 DNA repair inconclusive
CC(=O)c1c(C)n(Cc2ccccc2Cl)c2ccc(O)cc12	none
O=c1[nH]c2ccccc2n1C1CCN(CCCC(c2ccc(F)cc2)c2ccc(F)cc2)CC1	KB-3-1 cytotox inconclusive, KB-V1 cytotox 11.6µM, MCF10A rereplic inconclusive, ELG1 DNA repair inconclusive
c1ccc(Cn2ccnc2)cc1	none
O=c1c2ccccc2[se]n1-c1ccccc1	KB-3-1 cytotox inconclusive, KB-V1 cytotox inconclusive, SW480 rerep 18.4µM, MCF10A rereplic inconclusive
CCOC(=O)C(O)(c1ccc(N(CC)C(=O)COc2ccccc2)cc1)C(F)(F)F (stereo not given)	none
CO[C@H]1C=C2CCN(C)[C@H]2C2c3cc4c(cc3C(=O)O[C@@H]21)OCO4 (stereo not given in full)	none
O=C(NCCc1ccccc1)[C@@H]1CC=C[C@@H]2CCN(Cc3ccc(Cl)c(Cl)c3)C(=O)[C@@H]21	KB-3-1 cytotox inconclusive, KB-V1 cytotox 16.4µM!, SW480 rerep inconclusive, MCF10A rereplic inconclusive (no result: ELG1 DNA repair)
CC[C@]1(O)CC[C@H]2[C@@H]3CCC4=CCCC[C@@H]4[C@H]3CC[C@@]21C	SW480 rerep 23.7µM, MCF10A rereplic inconclusive (no result: KB-3-1 cytotox, KB-V1 cytotox, ELG1 DNA repair)
CCCOc1ccccc1NP(=O)(Oc1ccccc1)Oc1ccccc1	none
CCC(=O)OC1CCC2C3CCC4CC(=O)C=CC4(C)C3CCC12C (stereo not given)	KB-3-1 cytotox 10.3µM, KB-V1 cytotox 5.8µM, SW480 rerep inconclusive, MCF10A rereplic inconclusive (no result: ELG1 DNA repair)
Cc1ccc(NC(=O)c2snnc2C)cc1Cl	KB-3-1 cytotox inconclusive, KB-V1 cytotox 10.3µM, ELG1 DNA repair inconclusive
CC1OC(NCCc2ccccc2)C(O)C(O)C1O (stereo not given)	none
COC(=O)C1CN(C#N)N(c2ccc(Cl)cc2)C12c1ccccc1-c1ccccc12 (stereo not given)	KB-3-1 cytotox 5.17µM, KB-V1 cytotox 11.6µM, SW480 rerep 3.26µM, MCF10A rereplic 7.08µM, ELG1 DNA repair 5.8µM
Oc1ccc(C2NCc3ccccc3-n3cccc32)cc1Cl (stereo not given)	MCF10A rereplic inconclusive
COC[C@H]1OC(=O)c2coc3c2[C@@]1(C)C1=C(C3=O)[C@@H]2CCC(=O)[C@@]2(C)C[C@H]1OC(C)=O	KB-3-1 cytotox 20.6µM, KB-V1 cytotox inconclusive, MCF10A rereplic inconclusive (no result: ELG1 DNA repair)
Cc1sc2c(c1C)C(c1cccs1)=NCC(=O)N2CC(=O)NCc1cccs1	KB-V1 cytotox inconclusive, MCF10A rereplic inconclusive
Cc1cccc(N2C(=O)NC(=O)/C(=C\C=C\c3ccco3)C2=O)c1	KB-3-1 cytotox inconclusive, SW480 rerep inconclusive, MCF10A rereplic 14.6µM, ELG1 DNA repair inconclusive
CN1C(=O)C(=Cc2sc(=O)n(-c3ccccc3)c2N(C)C)C(=O)N(C)C1=O	KB-3-1 cytotox inconclusive, MCF10A rereplic 18.4µM, ELG1 DNA repair inconclusive
C=Cc1cc(OC)c2c(c1)c(=O)oc1c2cc(OC)c2c(O)ccc(C3OC(C)C(O)C(C)(O)C3O)c21 (stereo not given)	KB-3-1 cytotox inconclusive, KB-V1 cytotox 18.4µM, SW480 rerep 8.2µM, MCF10A rereplic 3.66µM (no result: ELG1 DNA repair)
CC(C)c1oc(=O)cc2c1[C@@H](O)[C@H]1OC(=O)[C@@]3(C)C[C@@H](O)[C@@H](O)[C@@]2(C)C13 (stereo not given in full)	KB-3-1 cytotox 8.2µM, SW480 rerep inconclusive, MCF10A rereplic 5.17µM, ELG1 DNA repair inconclusive
COC(=O)C1=C(c2ccccc2)C[C@@H]2CC[C@H]1N2C(=O)NC(C)C	none (no result: ELG1 DNA repair)
C/C(=N\Nc1ccccc1)c1c(O)n(-c2ccccc2)c(=O)[nH]c1=O	MCF10A rereplic inconclusive, ELG1 DNA repair inconclusive
NC1(C(=O)O)CCCc2ccc(N(CCCl)CCCl)cc21 (stereo not given)	SW480 rerep inconclusive, MCF10A rereplic inconclusive (no result: ELG1 DNA repair)
CC(=O)O[C@H]1C(=O)[C@@]2(C)C([C@H](OC(=O)c3ccccc3)[C@]3(O)C[C@H](O)C(C)=C1C3(C)C)[C@]1(OC(C)=O)CO[C@@H]1C[C@H]2O (stereo not given in full)	KB-3-1 cytotox inconclusive, KB-V1 cytotox inconclusive, SW480 rerep inconclusive
Nc1ncnc2c1ncn2[C@@H]1O[C@H](COP(=O)(O)CP(=O)(O)O)[C@@H](O)[C@H]1O	KB-V1 cytotox 14.6µM (no result: ELG1 DNA repair)
C[N+]12CCC(CC1)C(=C(c1ccccc1)c1ccccc1)C2	KB-3-1 cytotox inconclusive
C[n+]1c2cc(N)ccc2cc2ccc(N)cc21	KB-3-1 cytotox 10.3µM, KB-V1 cytotox 16.4µM (no result: ELG1 DNA repair)
O=[N+]([O-])c1ccc(-c2ccccc2)c([As](=O)(O)O)c1	MCF10A rereplic 23.1µM
CC[N+]12CCC(CC1)C(=C(c1ccccc1)c1ccccc1)C2	KB-3-1 cytotox 14.6µM
CN1CCN(C(=O)COc2ccc(S(=O)(=O)NCc3ccccc3)cc2Cl)CC1	none
Cc1cccc(N2C(=O)NC(=O)/C(=C/c3ccc([N+](=O)[O-])o3)C2=O)c1	none
C=C(C)[C@H]1Cc2c(ccc3c2O[C@@H]2COc4cc(OC)c(OC)cc4[C@@H]2C3=O)O1	SW480 rerep inconclusive, MCF10A rereplic 3.93µM! (no result: KB-3-1 cytotox, KB-V1 cytotox, ELG1 DNA repair)
O=C1C(=O)c2cccc3cccc1c23	KB-3-1 cytotox 16.4µM, KB-V1 cytotox inconclusive, SW480 rerep inconclusive
O=C1CC(N2CCC(n3c(=O)[nH]c4ccccc43)CC2)C(=O)N1c1ccc(F)cc1 (stereo not given)	none
C[C@H]1C/C=C/[C@H]2[C@H](O)[C@H](C)[C@@](C)(O)[C@H]3[C@H](Cc4ccccc4)NC(=O)[C@]32[C@H](O)/C=C/[C@](C)(O)C1	SW480 rerep inconclusive, MCF10A rereplic inconclusive (no result: ELG1 DNA repair)
